Test results reported in article PMC7862700, “An all-to-all approach to the identification of sequence-specific readers for epigenetic DNA modifications on cytosine”.

How the values were obtained:
Experiment in all cases: DAPPL (digital affinity profiling via proximity ligation, sequencing); 10 mM Tris-HCl pH 7.5, 50 mM NaCl, 1 mM DTT, 4% glycerol, room temperature, 30 min; GST-TFs on glutathione beads, 16-mer random dsDNA library, 0.1% formaldehyde crosslink after washing; high values mean tight binding
[1] = molecular target: T1, FEV (Homo sapiens, UniProt Q99581 1-238); details: protein: recombinant; tags: N-terminal GST; dsDNA, one strand shown
T1 sequence: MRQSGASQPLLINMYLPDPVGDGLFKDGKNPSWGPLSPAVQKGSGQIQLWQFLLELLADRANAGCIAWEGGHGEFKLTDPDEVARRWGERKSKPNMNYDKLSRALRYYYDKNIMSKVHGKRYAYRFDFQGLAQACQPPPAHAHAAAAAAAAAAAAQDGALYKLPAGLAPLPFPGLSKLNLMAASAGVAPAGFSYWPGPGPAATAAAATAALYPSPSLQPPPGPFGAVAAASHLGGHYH
Summary of the method: (§1)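 Human transcription factors fused to GST were expressed in yeast, captured on glutathione beads, given DNA barcodes and pooled with a GST-only negative control. Pools were incubated with 200 nmole of a 16-mer random double-stranded DNA library in Tris/NaCl/DTT/glycerol buffer at room temperature for 30 min. They were then washed, crosslinked with 0.1% formaldehyde, proximity-ligated (BsaI/T4 ligase, 1 h, 37 °C), PCR-amplified and sequenced on an Illumina NextSeq500. Binding signal is each 6-mer's read frequency for a factor divided by its frequency for the GST control.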

[2] = molecular target: ETV5 (Homo sapiens, UniProt P41161 1-510); details: protein: recombinant; tags: N-terminal GST; dsDNA, one strand shown
Summary of the method: as §1

[3] = molecular target: HSF1 (Homo sapiens, UniProt Q00613 1-529); details: protein: recombinant; tags: N-terminal GST; chain copies: 3; dsDNA, one strand shown
Summary of the method: as §1

[4] = molecular target: T2, SPIC (Homo sapiens, UniProt Q8N5J4 1-248); details: protein: recombinant; tags: N-terminal GST; dsDNA, one strand shown
T2 sequence: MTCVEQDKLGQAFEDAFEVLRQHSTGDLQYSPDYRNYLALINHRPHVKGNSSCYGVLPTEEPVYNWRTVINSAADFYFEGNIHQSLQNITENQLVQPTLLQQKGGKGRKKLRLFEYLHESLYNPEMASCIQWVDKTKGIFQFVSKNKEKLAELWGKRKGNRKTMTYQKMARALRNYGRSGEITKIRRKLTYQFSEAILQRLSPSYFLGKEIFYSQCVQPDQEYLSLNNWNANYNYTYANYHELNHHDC
Summary of the method: as §1

[5] = molecular target: ELF4 (Homo sapiens, UniProt Q99607 1-663); details: protein: recombinant; tags: N-terminal GST; dsDNA, one strand shown
Summary of the method: as §1

[6] = molecular target: T3, ELK4 (Homo sapiens, UniProt P28324-2 1-405); details: protein: recombinant; tags: N-terminal GST; dsDNA, one strand shown
T3 sequence: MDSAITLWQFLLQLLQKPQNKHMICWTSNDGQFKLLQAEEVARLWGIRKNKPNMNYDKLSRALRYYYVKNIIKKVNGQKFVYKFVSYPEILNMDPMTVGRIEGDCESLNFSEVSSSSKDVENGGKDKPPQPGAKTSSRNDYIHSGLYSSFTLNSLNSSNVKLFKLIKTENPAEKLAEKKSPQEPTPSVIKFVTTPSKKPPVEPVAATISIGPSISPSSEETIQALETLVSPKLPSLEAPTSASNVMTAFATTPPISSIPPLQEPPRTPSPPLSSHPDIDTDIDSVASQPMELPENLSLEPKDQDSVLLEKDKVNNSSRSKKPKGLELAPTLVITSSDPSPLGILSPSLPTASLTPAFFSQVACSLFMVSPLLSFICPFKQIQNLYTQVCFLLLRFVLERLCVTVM
Summary of the method: as §1

[7] = molecular target: T4, ETV2 (Homo sapiens, UniProt O00321 1-342); details: protein: recombinant; tags: N-terminal GST; dsDNA, one strand shown
T4 sequence: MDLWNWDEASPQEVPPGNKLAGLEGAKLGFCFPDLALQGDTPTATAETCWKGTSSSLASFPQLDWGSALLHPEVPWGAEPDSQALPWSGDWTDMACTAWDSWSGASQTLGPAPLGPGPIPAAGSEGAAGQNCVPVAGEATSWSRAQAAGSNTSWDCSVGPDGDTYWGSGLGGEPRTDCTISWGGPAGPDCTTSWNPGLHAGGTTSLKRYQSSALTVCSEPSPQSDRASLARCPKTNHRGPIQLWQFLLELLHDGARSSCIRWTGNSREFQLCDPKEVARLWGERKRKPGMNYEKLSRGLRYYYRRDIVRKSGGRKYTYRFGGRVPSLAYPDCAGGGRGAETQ
Summary of the method: as §1

[8] = molecular target: T5, ELF3 (Homo sapiens, UniProt P78545 1-371); details: protein: recombinant; tags: N-terminal GST; dsDNA, one strand shown
T5 sequence: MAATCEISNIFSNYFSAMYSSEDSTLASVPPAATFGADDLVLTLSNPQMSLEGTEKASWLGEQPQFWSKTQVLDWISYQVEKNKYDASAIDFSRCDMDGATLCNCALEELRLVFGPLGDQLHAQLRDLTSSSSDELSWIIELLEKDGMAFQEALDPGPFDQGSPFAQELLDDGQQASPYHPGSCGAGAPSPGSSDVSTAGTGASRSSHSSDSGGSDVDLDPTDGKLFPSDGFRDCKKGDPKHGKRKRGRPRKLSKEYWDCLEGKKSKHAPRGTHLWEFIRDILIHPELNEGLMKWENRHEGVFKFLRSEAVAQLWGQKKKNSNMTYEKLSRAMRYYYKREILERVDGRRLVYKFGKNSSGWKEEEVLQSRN
Summary of the method: as §1

[9] = molecular target: CRX (Homo sapiens, UniProt O43186 1-299); details: protein: recombinant; tags: N-terminal GST; dsDNA, one strand shown
Summary of the method: as §1

[10] = molecular target: ETV1 (Homo sapiens, UniProt P50549 1-477); details: protein: recombinant; tags: N-terminal GST; dsDNA, one strand shown
Summary of the method: as §1

[11] = molecular target: T6, ERF (Homo sapiens, UniProt P50548 1-548); details: protein: recombinant; tags: N-terminal GST; dsDNA, one strand shown
T6 sequence: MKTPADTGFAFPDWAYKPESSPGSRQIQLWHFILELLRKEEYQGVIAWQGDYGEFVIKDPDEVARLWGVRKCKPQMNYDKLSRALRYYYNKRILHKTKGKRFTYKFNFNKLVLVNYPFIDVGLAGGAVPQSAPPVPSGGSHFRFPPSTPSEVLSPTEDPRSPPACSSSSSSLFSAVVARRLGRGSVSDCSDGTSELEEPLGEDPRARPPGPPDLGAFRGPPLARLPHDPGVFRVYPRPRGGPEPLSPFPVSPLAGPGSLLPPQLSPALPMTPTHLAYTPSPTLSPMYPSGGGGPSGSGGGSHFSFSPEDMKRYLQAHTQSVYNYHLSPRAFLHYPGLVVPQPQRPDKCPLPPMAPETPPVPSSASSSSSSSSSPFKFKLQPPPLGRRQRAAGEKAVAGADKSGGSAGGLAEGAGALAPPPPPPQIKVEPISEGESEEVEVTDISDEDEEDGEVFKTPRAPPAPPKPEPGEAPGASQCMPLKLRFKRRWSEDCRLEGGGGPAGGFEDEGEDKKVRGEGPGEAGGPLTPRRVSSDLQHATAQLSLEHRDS
Summary of the method: as §1

[12] = molecular target: T7, ETV3L (Homo sapiens, UniProt Q6ZN32 1-361); details: protein: recombinant; tags: N-terminal GST; dsDNA, one strand shown
T7 sequence: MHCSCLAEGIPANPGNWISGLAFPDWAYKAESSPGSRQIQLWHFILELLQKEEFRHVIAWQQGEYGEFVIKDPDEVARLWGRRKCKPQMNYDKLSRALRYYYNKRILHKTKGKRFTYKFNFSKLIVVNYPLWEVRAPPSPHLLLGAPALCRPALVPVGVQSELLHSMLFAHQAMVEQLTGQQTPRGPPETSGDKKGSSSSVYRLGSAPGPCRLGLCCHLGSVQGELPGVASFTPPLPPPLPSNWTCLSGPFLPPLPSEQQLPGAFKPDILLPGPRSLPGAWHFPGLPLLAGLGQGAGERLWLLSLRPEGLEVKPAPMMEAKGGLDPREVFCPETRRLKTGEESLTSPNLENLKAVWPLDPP
Summary of the method: as §1

[13] = molecular target: T8, ETS2 (Homo sapiens, UniProt P15036 1-469); details: protein: recombinant; tags: N-terminal GST; dsDNA, one strand shown
T8 sequence: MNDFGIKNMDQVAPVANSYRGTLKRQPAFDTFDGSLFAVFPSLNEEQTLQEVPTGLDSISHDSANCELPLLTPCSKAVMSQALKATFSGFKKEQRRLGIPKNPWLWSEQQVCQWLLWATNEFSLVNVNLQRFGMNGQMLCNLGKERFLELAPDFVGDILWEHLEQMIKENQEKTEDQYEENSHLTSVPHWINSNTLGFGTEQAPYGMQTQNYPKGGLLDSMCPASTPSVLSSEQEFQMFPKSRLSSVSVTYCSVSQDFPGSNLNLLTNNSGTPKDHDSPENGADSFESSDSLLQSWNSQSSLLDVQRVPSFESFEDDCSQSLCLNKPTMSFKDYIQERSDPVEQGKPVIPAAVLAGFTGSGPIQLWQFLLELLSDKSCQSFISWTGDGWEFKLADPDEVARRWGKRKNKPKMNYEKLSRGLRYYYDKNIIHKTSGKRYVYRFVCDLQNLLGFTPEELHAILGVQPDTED
Summary of the method: as §1

[14] = molecular target: T9, SPDEF (Homo sapiens, UniProt O95238 1-335); details: protein: recombinant; tags: N-terminal GST; dsDNA, one strand shown
T9 sequence: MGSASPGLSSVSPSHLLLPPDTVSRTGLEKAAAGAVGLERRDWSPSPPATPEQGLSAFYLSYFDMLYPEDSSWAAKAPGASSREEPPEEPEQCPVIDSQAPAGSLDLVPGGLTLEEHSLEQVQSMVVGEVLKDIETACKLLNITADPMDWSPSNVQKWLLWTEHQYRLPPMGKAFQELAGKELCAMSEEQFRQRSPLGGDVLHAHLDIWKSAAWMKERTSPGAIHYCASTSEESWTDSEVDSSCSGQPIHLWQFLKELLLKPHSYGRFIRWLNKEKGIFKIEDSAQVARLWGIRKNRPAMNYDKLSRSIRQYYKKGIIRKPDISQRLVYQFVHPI
Summary of the method: as §1

[15] = molecular target: T10, ETV7 (Homo sapiens, UniProt Q9Y603 1-341); details: protein: recombinant; tags: N-terminal GST; dsDNA, one strand shown
T10 sequence: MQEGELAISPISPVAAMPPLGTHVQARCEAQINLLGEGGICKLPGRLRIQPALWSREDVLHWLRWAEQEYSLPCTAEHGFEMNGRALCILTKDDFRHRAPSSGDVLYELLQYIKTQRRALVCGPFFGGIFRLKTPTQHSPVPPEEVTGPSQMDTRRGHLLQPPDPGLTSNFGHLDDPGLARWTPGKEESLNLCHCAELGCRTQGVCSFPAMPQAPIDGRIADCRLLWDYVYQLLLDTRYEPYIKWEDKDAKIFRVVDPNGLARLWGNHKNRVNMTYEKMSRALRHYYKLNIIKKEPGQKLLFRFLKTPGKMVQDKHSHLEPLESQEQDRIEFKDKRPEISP
Summary of the method: as §1

[16] = molecular target: T11, ELF5 (Homo sapiens, UniProt Q9UKW6-2 1-255); details: protein: recombinant; tags: N-terminal GST; dsDNA, one strand shown
T11 sequence: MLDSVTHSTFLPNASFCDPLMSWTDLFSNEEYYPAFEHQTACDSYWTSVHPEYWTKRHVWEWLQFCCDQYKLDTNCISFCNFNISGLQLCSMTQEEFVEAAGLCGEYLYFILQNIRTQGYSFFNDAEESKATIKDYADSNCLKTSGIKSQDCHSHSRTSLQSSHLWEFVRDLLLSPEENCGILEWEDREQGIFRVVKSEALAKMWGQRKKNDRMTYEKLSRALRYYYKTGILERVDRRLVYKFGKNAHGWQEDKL
Summary of the method: as §1

[17] = molecular target: T12, ETV3 (Homo sapiens, UniProt P41162-2 1-143); details: protein: recombinant; tags: N-terminal GST; dsDNA, one strand shown
T12 sequence: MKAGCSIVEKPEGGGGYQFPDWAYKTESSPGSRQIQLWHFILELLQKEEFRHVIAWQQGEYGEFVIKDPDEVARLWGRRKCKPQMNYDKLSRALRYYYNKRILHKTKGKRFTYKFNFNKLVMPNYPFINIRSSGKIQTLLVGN
Summary of the method: as §1

[18] = molecular target: ETV6 (Homo sapiens, UniProt P41212 1-452); details: protein: recombinant; tags: N-terminal GST; dsDNA, one strand shown
Summary of the method: as §1

ETV6, sequence (P41212 whole entry): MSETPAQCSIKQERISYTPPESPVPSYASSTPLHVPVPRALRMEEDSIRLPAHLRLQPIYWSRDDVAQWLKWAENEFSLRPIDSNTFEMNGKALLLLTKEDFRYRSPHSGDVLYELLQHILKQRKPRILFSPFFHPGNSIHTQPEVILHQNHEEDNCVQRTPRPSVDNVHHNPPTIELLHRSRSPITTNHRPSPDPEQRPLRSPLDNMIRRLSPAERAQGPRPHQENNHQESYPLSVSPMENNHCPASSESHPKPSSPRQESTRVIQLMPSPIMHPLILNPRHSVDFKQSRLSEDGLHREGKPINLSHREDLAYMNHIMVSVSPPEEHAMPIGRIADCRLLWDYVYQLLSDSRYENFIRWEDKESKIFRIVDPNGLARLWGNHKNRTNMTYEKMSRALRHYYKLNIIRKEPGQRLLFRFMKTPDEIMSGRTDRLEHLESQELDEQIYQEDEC
ETV1, sequence (P50549 whole entry): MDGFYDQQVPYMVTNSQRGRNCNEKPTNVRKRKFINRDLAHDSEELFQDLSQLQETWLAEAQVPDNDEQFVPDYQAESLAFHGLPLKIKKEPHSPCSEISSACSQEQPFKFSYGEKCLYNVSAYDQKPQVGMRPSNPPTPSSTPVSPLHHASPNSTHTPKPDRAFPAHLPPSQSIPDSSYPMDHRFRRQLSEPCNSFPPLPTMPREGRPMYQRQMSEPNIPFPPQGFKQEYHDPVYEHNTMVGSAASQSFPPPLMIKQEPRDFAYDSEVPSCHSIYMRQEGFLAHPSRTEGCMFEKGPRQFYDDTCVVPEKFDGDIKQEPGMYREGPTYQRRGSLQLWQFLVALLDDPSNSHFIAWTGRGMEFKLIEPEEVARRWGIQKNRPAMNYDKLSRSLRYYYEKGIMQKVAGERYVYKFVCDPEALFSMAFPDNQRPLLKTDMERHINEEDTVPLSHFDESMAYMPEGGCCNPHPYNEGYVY
HSF1, sequence (Q00613 whole entry): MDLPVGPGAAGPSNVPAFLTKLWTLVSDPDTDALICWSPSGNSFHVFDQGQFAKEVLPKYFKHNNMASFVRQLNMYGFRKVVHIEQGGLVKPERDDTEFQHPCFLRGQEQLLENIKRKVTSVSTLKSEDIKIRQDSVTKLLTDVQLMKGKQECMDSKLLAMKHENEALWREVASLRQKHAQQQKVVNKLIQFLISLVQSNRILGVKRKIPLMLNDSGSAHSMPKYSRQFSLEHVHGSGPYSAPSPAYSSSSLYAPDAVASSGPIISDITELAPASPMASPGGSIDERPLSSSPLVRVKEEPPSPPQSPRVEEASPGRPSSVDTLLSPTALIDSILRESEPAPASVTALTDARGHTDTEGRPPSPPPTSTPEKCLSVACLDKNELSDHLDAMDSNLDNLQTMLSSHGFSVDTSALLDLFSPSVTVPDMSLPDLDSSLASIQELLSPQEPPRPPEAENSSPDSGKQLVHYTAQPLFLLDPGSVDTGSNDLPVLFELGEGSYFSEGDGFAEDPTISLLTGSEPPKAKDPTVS
CRX, sequence (O43186 whole entry): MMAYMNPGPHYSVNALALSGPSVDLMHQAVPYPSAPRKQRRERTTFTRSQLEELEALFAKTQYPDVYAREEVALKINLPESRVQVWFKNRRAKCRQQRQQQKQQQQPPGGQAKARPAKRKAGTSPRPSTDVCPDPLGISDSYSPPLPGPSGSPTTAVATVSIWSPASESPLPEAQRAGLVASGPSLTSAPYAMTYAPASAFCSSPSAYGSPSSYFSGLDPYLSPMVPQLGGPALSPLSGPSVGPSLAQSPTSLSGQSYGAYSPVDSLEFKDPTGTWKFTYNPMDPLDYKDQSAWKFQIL
ETV5, sequence (P41161 whole entry): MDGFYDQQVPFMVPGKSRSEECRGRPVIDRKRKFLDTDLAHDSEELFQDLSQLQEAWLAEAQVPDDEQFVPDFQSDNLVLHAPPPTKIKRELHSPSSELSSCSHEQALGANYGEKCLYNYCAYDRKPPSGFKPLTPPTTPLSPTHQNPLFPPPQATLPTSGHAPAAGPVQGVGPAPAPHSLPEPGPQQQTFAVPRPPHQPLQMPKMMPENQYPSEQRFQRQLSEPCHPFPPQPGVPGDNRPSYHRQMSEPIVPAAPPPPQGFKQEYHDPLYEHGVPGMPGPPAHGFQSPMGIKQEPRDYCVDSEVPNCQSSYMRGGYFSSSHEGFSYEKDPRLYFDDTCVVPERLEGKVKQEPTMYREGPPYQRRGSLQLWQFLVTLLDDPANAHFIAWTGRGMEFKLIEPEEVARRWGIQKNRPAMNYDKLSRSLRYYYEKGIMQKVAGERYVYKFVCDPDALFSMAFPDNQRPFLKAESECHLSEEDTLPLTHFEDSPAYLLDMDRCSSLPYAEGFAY
ELF4, sequence (Q99607 whole entry): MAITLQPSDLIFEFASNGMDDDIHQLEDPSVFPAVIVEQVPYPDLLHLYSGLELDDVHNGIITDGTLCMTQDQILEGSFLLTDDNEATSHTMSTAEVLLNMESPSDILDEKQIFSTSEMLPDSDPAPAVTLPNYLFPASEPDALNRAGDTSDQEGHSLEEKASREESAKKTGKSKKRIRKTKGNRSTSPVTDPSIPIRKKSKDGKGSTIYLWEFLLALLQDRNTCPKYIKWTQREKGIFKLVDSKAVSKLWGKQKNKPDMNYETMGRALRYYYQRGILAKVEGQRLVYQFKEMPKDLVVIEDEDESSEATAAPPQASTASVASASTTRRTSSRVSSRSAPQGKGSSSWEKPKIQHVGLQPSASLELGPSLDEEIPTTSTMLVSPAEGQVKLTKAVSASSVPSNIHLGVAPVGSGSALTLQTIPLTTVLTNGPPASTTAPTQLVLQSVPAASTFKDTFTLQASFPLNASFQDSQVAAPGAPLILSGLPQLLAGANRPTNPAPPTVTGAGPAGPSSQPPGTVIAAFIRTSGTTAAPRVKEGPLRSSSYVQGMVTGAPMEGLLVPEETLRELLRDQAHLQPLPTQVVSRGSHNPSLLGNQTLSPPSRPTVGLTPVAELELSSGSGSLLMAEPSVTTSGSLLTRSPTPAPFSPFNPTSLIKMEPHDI

TAGTAC
binding signal [1]: 1.16 fold enrichment (6-mer frequency, TF over GST control)
binding signal [2]: 1.14 fold enrichment (6-mer frequency, TF over GST control)
binding signal [3]: 1.25 fold enrichment (6-mer frequency, TF over GST control)
binding signal [4]: 1.27 fold enrichment (6-mer frequency, TF over GST control)
binding signal [5]: 1.15 fold enrichment (6-mer frequency, TF over GST control)
binding signal [6]: 1.16 fold enrichment (6-mer frequency, TF over GST control)
binding signal [7]: 1.06 fold enrichment (6-mer frequency, TF over GST control)
binding signal [8]: 1.14 fold enrichment (6-mer frequency, TF over GST control)
binding signal [9]: 1.29 fold enrichment (6-mer frequency, TF over GST control)
binding signal [10]: 1.14 fold enrichment (6-mer frequency, TF over GST control)
binding signal [11]: 1.13 fold enrichment (6-mer frequency, TF over GST control)
binding signal [12]: 1.1 fold enrichment (6-mer frequency, TF over GST control)
binding signal [13]: 1.17 fold enrichment (6-mer frequency, TF over GST control)
binding signal [14]: 1.14 fold enrichment (6-mer frequency, TF over GST control)
binding signal [15]: 1.17 fold enrichment (6-mer frequency, TF over GST control)
binding signal [16]: 1.17 fold enrichment (6-mer frequency, TF over GST control)
binding signal [17]: 1.27 fold enrichment (6-mer frequency, TF over GST control)
binding signal [18]: 1.22 fold enrichment (6-mer frequency, TF over GST control)
